We go through five molecules from PubChem BioAssay.

Experiment [1] is described as follows: reducers of endogenous Her2 protein level, primary screen, SKBR3 breast tumor cells, AlphaScreen, ATP viability (AID 461;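 active means Her2 level under about 52% in both replicate screens, with viability over 70% of control, limit read from the data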;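 on Her2 level: lower value means less Her2 protein in the cells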;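 on viability: percent of carrier control wells set as 100% viability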). Conditions: 18-24 h, measured here: SKBR3 viability, ATP luminescence, at 10 µM.
The target in experiment [2] is Receptor tyrosine-protein kinase erbB-2 (Homo sapiens) (UniProt P04626). Described as above. The following applies: 18-24 h, at 10 µM, stronger effect = lower value.
Sequence of Receptor tyrosine-protein kinase erbB-2 (Homo sapiens) (P04626 whole entry, looked up): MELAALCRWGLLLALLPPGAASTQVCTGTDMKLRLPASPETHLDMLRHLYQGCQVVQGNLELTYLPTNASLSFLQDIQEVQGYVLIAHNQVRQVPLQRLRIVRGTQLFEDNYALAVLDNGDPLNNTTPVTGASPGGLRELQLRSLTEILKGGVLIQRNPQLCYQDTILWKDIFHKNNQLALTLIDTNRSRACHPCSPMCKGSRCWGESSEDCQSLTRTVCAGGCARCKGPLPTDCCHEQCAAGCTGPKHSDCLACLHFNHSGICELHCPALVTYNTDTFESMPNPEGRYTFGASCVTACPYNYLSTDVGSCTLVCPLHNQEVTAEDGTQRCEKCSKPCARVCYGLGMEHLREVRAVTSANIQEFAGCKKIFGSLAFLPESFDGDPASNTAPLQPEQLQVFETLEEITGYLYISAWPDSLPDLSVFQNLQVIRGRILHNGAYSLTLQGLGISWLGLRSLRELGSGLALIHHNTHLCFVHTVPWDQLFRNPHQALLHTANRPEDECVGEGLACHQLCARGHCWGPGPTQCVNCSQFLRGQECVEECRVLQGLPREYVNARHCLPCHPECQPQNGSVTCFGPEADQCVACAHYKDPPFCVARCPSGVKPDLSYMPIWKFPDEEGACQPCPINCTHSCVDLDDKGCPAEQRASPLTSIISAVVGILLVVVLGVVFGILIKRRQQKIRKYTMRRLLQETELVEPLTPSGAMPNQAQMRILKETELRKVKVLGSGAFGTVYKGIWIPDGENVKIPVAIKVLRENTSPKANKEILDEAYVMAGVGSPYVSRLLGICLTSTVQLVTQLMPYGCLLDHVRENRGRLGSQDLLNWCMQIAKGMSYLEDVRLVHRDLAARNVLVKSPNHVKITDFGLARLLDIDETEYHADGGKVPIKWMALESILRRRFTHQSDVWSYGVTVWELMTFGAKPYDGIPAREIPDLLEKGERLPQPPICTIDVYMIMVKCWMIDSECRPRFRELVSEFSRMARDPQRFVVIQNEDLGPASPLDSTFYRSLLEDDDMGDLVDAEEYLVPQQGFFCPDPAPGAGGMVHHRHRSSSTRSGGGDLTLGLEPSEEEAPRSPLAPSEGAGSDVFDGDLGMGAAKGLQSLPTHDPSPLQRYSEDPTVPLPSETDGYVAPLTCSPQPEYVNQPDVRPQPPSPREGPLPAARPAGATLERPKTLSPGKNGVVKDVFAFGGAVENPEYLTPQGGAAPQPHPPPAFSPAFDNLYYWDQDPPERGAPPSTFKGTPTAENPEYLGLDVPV
Experiment [3] in a line: SK-BR-3 cell growth inhibitors, pilot screen, 24 h, human (AID 572;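 active means viability at or below 10% of carrier control in both of two separate runs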;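 further: compound exposure lasted between 18 and 24 h rather than exactly 24 h; 100% = carrier-treated control wells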). The following applies: SK-BR-3 viability, CellTiter-Glo luminescence, at 10 µM, stronger effect = lower value. On the technique in general: ATP-based viability assays read luminescence as a measure of living cells.
Experiment [4] can be described thus: HUVEC growth inhibition – cell-based, human, primary screen (AID 575;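 active means viability at or below 30% in both replicate assays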;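 further: 100% = median of untreated cell wells with 0.1% DMSO on each plate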). The following applies: HUVEC proliferation, CellTiter-Glo luminescence, 72 h; at 10 µM; stronger effect = lower value.
A short description of experiment [5]: growth inhibitors of H69AR lung tumor, primary screen, human, duplicate replicates (AID 580;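 active means viability at or under a set limit in both replicates, limit being median viability minus 3 SD, cut at about 48% in these data, passing the limit was not always enough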;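 further: 100% = mean luminescence of untreated wells and 0% = no signal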). Conditions: H69AR lung tumor cells viability, ATP luminescence, 72 h; at 10 µM; stronger effect = lower value.
Experiment [6] in a line: reversal of MRP1-mediated doxorubicin resistance, pilot screen, H69AR cells, doxorubicin co-treatment (AID 601;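 active means viability loss from added drug above about 55%, and viability with drug at most 40%, in both replicates, limit read from the data, passing the limit was not always enough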). The following applies: CellTiter-Glo, 72 h, at 10 µM; for differential viability (reversal): stronger effect = higher value.
A short description of experiment [7]: 384-well plate pilot, post-Golgi transport modulator project, inhibition of yeast transport mutant growth (AID 636; in the data active means inhibition above about 31%). Conditions: absorbance 615 nm, about 18 h, stronger effect = higher value.
The nature of experiment [8]: growth suppression of yeast trafficking mutant, preliminary HTS, modulators of trafficking downstream of Golgi apparatus project, 1536-format plate, OD 615 nm (AID 637; in the data active means inhibition above about 30%). Conditions: yeast transport mutant growth, absorbance 615 nm, 18 h; stronger effect = higher value.
Experiment [9] is described as follows: OD615 S. cerevisiae growth inhibition, permissive medium, pilot counter-assay, permissive growth control for S. cerevisiae lifespan shortening project (AID 705;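 active means growth inhibition above 25% in both replicates, a cutoff set 3 SD above the mean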). Conditions: OD615, 24 h, at 10 µM, stronger effect = higher value.
A short description of experiment [10]: Restrictive medium S. cerevisiae growth inhibition, OD615, pilot screen of yeast lifespan reduction project, restrictive growth control (AID 706;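 active means growth inhibition above a set limit, 3 SD over mean compound inhibition, in both replicates, cut at about 43% in these data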;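 further: modified DeaD lifespan yeast strain shifted to restrictive glucose medium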). Conditions: OD615, 48 h, at 10 µM, stronger effect = higher value.
The nature of experiment [11]: viability gain of MRP-1-high H69AR cells under doxorubicin, pilot screen, MRP-1 activator project, CellTiter-Glo, duplicate (AID 807;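 active means viability increase at or above a cutoff of the median across tested compounds plus 3 SD, cut at about 8.5% in these data, passing the limit was not always enough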;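 further: compound pretreatment 18-22 h then 72 h combined with doxorubicin; 0% = doxorubicin alone and 100% = vehicle without doxorubicin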). The following applies: H69AR viability with doxorubicin, CellTiter-Glo luminescence; at 10 µM; stronger effect = higher value.
Experiment [12] is described as follows: growth suppression of beta-catenin knockout HCT116, pilot screen, human colon tumor cells (AID 823;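 active means cell viability at or below a set limit in both duplicate runs, the limit being the all-compound median minus 4 SD, cut at about 23% in these data, passing the limit was not always enough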;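 further: 0% = wells killed by 20 µM Hyamine and 100% = untreated DMSO cell wells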). Conditions: CellTiter-Glo, 60 h, at 10 µM, stronger effect = lower value.
Experiment [13] is described as follows: growth suppression of PTEN-deleted HCT116, pilot screen, cell-based, HCT116 clonal line, CellTiter-Glo (AID 824).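 Further: 0% = 20 µM Hyamine control and 100% = vehicle cell control.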 Conditions: 60 h, at 10 µM, stronger effect = lower value.
Experiment [14] in a line: inhibitors of the yeast RAM network, pilot screen, dse1pr::URA3 reporter, 5-FOA selection (AID 869;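 active means inhibition over a set limit, the all-compound mean plus 3 SD, in both replicate runs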;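 further: 0% = DMSO wells with no growth and 100% = 10 µM 1-NA-PP1 with full growth; RAM network block rescues cells from 5-FOA so hits raise OD615 growth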). Conditions: S. cerevisiae dse1pr::URA3 5-FOA growth, OD615, 2 d; at 10 µM; stronger effect = higher value; strain carries analog-sensitive mutant Cbk1 kinase.
A short description of experiment [15]: RAM signaling pathway blockade in yeast – S. cerevisiae, Pdr1DBD-CYC8 efflux-inhibited sensitized strain, primary screen (AID 1298;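 active means RAM network inhibition above 8.4% in each of two replicates, 3 SD over the compound average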;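 further: 0% = DMSO untreated cells without growth and 100% = 10 µM 1-NA-PP1 full growth; higher means more yeast growth rescued from 5-FOA killing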). The following applies: S. cerevisiae cbk1-as DSE1-URA3 strain, 5-FOA growth OD615, 2 d; at 50 µM; stronger effect = higher value.
Where [16] appears, read: H69AR cells + 2 uM doxorubicin, measured here: viability with 2 uM doxorubicin, stronger effect = lower value.
The mark [17] stands for this setting: H69AR cells, compound alone cytotoxicity.

Molecules are shown by their SMILES. Results filed as inconclusive are left out. Active and inactive are the calls of the source.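 How the source made its calls, unless noted: active means viability at or below 27.92% in each of two runs, the all-compound median minus 4 SD; inconclusive means no clear call, values can overlap the other calls; inactive means the rest.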

A word on the viability: it is a read-out of living cells in per cent, often relative to untreated cells. In general, inhibition refers to the change of the read-out against control, counted positive when it falls.

Turning to `Cc1cc(N=Cc2cc(Br)ccc2O)no1`, the viability is 108% in experiment [1]; 108% (inactive) in experiment [3]; 74.4% (inactive) in experiment [4]; 73.1% (inactive) in [5]; 102% in [6] (setting [16]); 73.1% in experiment [6] (setting [17]). For the same molecule, the results for the viability in experiment [12] and in experiment [13] were 90.8% (inactive) and 95.8% (inactive), respectively. Besides, the Her2 level in experiment [2] is 118% (inactive). Besides, the differential viability (reversal) in experiment [6] (H69AR cells + 2 uM doxorubicin) is -28.9% (inactive). Further, the inhibition in [7] is -3.72% (inactive); in [8], -6.67% (inactive); in experiment [14] it was 0.26% (inactive). The figures for the growth inhibition in experiment [9] and in [10] were -13% (inactive) and -22.7% (inactive), respectively. Also, the viability increase in experiment [11] was -2.84% (inactive). Also, in experiment [15], the RAM network inhibition was -1.15% (inactive).

Turning to `COc1ccccc1Oc1ccc(S(=O)(=O)N2CCOCC2)cc1S(=O)(=O)N1CCOCC1`, the viability in experiment [1] is 86.5%; in experiment [3] it was 86.5% (inactive); in experiment [4] it was 101% (inactive); in [5], 83.6% (inactive); in experiment [6] (setting [16]) it was 88.1%; in experiment [6] (setting [17]) it was 83.6%. Further, the viability is 93.6% (inactive) in [12] and 98.3% (inactive) in experiment [13]. The Her2 level in experiment [2] was 121% (inactive). Also, the differential viability (reversal) in [6] (H69AR cells + 2 uM doxorubicin) is -4.58% (inactive). The inhibition in experiment [7] is -0.77% (inactive); in experiment [8], -6.67% (inactive); in experiment [14], 2.41% (inactive). The growth inhibition in experiment [9] was -16.4% (inactive); in [10], -21.3% (inactive). Further, the viability increase in experiment [11] was -0.17% (inactive). In addition, the RAM network inhibition in experiment [15] is 4.3% (inactive).

Regarding `O=C(Cn1cc2c(n1)CCCC2)NCCc1ccccc1`, the viability was 105% in experiment [1]; 105% (inactive) in experiment [3]; 103% (inactive) in [4]; 88.4% (inactive) in [5]; 111% in experiment [6] (setting [16]); 88.4% in [6] (setting [17]). The results for the viability in experiment [12] and in experiment [13] were 106% (inactive) and 95.3% (inactive), respectively. Also, the Her2 level in experiment [2] was 100% (inactive). Moreover, in experiment [6] (H69AR cells + 2 uM doxorubicin), the differential viability (reversal) is -22.7% (inactive). Also, the inhibition is -1.6% (inactive) in [7], -4.33% (inactive) in [8] and 1.38% (inactive) in [14]. In addition, the growth inhibition in experiment [9] was -2.47% (inactive); in experiment [10] it was -9.12% (inactive). Further, the viability increase in experiment [11] was -0.17% (inactive). In [15], the RAM network inhibition is 1.42% (inactive).

Turning to `CCOC(=O)C1=C(C)N(C)C(=O)NC1c1cccc(O)c1` (stereo not given), the viability in experiment [1] is 102%; in experiment [3], 102% (inactive); in [4] it was 90.1% (inactive); in experiment [5], 86.9% (inactive); in experiment [6] (setting [16]), 101%; in [6] (setting [17]), 86.9%. The viability in [12] is 99.2% (inactive); in experiment [13], 95.9% (inactive). In addition, the Her2 level in [2] is 85% (inactive). In addition, the differential viability (reversal) in experiment [6] (H69AR cells + 2 uM doxorubicin) was -13.7% (inactive). In addition, the inhibition in [7] is -0.9% (inactive); in [8], -6.5% (inactive); in [14], -0.435% (inactive). Also, the growth inhibition in experiment [9] was -6.63% (inactive); in [10], 4.03% (inactive). The viability increase in experiment [11] is -0.55% (inactive). Besides, the RAM network inhibition in experiment [15] is -0.57% (inactive).

For `Cc1ccc(CCP(=O)(O)CN2CCOCC2)cn1`, the viability in experiment [1] is 85%; in experiment [3], 85% (inactive); in [4], 101% (inactive); in [5] it was 104% (inactive); in experiment [6] (setting [16]), 91.4%; in experiment [6] (setting [17]) it was 104%. Besides, the viability was 89.2% (inactive) in [12] and 92.3% (inactive) in experiment [13]. Also, the Her2 level in experiment [2] was 87.5% (inactive). Also, the differential viability (reversal) in experiment [6] (H69AR cells + 2 uM doxorubicin) was 12.3% (inactive). The inhibition in [7] is -7.57% (inactive); in [8], 3.61% (inactive); in experiment [14], 0.17% (inactive). The results for the growth inhibition in [9] and in [10] were -11.9% (inactive) and -9.14% (inactive), respectively. In addition, in experiment [11], the viability increase was 0.51% (inactive). Moreover, the RAM network inhibition in experiment [15] is -0.42% (inactive).
